# Reference: PubChem BioAssay (NCI)
# About 83,000 compounds went through this panel and 20% of them were active in at least one assay; those are over-represented in the sample as a whole.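 Compound tested at a single concentration for 48 hours in 96-well plates; a percent growth value below 10 was scored as active.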 Values without a mark were called inactive. The source made the active and inactive calls.
# What was measured:
# Experiment in all cases: NCI-60 one-dose screen, 48 h (100 = growth as untreated, 0 = no growth, -100 = all killed)
# Settings in all cases: 10 µM
# SK-MEL-2 melanoma = test system: SK-MEL-2 melanoma
# EKVX NSCLC = test system: EKVX NSCLC
# SN12C renal = test system: SN12C renal
# UO-31 renal = test system: UO-31 renal
# TK-10 renal = test system: TK-10 renal
# ACHN renal = test system: ACHN renal
# CAKI-1 renal = test system: CAKI-1 renal
# A498 renal = test system: A498 renal
# MOLT-4 leukemia = test system: MOLT-4 leukemia
# CCRF-CEM leukemia = test system: CCRF-CEM leukemia
Compound,growth (SK-MEL-2 melanoma),growth (EKVX NSCLC),growth (SN12C renal),growth (UO-31 renal),growth (TK-10 renal),growth (ACHN renal),growth (CAKI-1 renal),growth (A498 renal),growth (MOLT-4 leukemia),growth (CCRF-CEM leukemia) [%]
Cc1n[nH]c(C)c1N=Nc1cccc2c1C(=O)c1ccccc1C2=O,105%,61.8%,91.6%,66.4%,97.8%,80%,73.6%,55.2%,84.5%,
N#CC1=CC2CN(Cc3ccccc3)C1C1C(=O)N(c3ccccc3)C(=O)C21 (centres undefined),105%,94.7%,100%,74.7%,96.2%,103%,101%,,89.5%,97.2
COc1ccc(C(c2ccc(OCCN(C)C)cc2)c2cc3ccccc3c3ccccc23)cc1 (centres undefined),86.4%,56.6%,64.4%,72.2%,88%,21.6%,76.5%,101%,5.83% (active),
C=CCN(CC=C)C(=O)[C@H](CC)[C@@H]1CC[C@@H](C)[C@@H]([C@H](C)[C@@H](O)[C@@H](C)C(=O)[C@H](CC)C2O[C@]3(C=C[C@@H](O)[C@]4(CC[C@@](C)([C@H]5CC[C@](O)(CC)[C@H](C)O5)O4)O3)[C@H](C)C[C@@H]2C)O1 (some centres undefined),-7.12% (active),-5.86% (active),6.36% (active),-12.6% (active),16.2%,5.93% (active),1.41% (active),-2.03% (active),19.4%,
COc1cc(C(=O)/C(C)=C/c2c[nH]c3ccccc23)cc(OC)c1OC,28.7%,33.5%,26.3%,48.8%,62.3%,28.1%,34.1%,24.8%,17.5%,
COc1ccc(-c2nn(-c3cccc(Cl)c3)cc2-c2c(C#N)c(=O)n3[nH]c(-c4ccccc4)nc3c2C#N)cc1,88.6%,35.9%,104%,82.5%,123%,101%,62.9%,,61.6%,74.4
O=C(CCc1nnc2sc(-c3cc(O)c(O)c(O)c3)nn12)c1nc2ccccc2[nH]1,111%,96.7%,107%,83.2%,117%,106%,100%,75.2%,92.3%,
C=CCn1c(SCC(=O)Nc2ccc(C(=O)/C=C/c3cc(OC)c(OC)c(OC)c3)cc2)nnc1-c1cc(-c2ccc(Cl)cc2)nc2ccccc12,103%,86.4%,86.8%,57.1%,113%,86.1%,67.2%,80.6%,52.6%,
COc1ccc(-c2nn(-c3cccc(Cl)c3)cc2-c2c(C#N)c(=O)n3[nH]c(-c4ccc(C)cc4)nc3c2C#N)cc1,46%,37.9%,60.9%,34.7%,58%,43.2%,15.2%,,-23.8% (active),31.4
Cc1cc(CSc2ccccc2C(=O)N2CC=C(c3ccccc3)CC2)on1,94.1%,90.7%,105%,88.1%,96.9%,91.6%,86.3%,98.4%,91.6%,
O=C(O)c1ccc(-n2cc(CNc3ccc(Oc4ccccc4)cc3)c(-c3ccccc3)n2)cc1,88.5%,85.1%,93.4%,76.6%,90.1%,87.4%,86.4%,83.2%,-4.16% (active),
COc1ccc(-c2cc(-c3ccc(Cl)cc3)nc(SCCCCCCC(=O)NO)n2)cc1OC,89.3%,51.6%,70.6%,20.1%,61.1%,38.1%,30.3%,67.9%,16.2%,
COc1ccc(-c2cc(-c3ccccc3)nc(SCCCC(=O)NO)n2)cc1,-7.04% (active),-23.3% (active),-8.2% (active),-52% (active),6.16% (active),-17.8% (active),-16.4% (active),-44.3% (active),4.82% (active),
Clc1ccc(C2=NN=C3C(Cc4ccccc4)=Nc4ccccc4N3C2)cc1,105%,86%,83.2%,63.1%,68.4%,63.2%,55.4%,68.5%,61.3%,
COc1ccc(C2=Cn3c(CCC(=O)c4nc5ccccc5[nH]4)nnc3SC2)cc1,106%,90.3%,98.9%,82%,125%,110%,96.9%,58%,43.2%,
COc1cc2ncnc(NC3CCC(O)CC3)c2cc1OC (centres undefined),97.1%,80.8%,106%,76.2%,90%,94.9%,88.5%,93.7%,62.8%,
COc1cc(-c2csc(NC(=O)Nc3cc(C(F)(F)F)cc(C(F)(F)F)c3)n2)cc(OC)c1OC,7.21% (active),4.59% (active),7.93% (active),7.12% (active),9.24% (active),4.33% (active),10.4%,10.1%,17.4%,
C#CCOc1c(OC)cc(C(=O)/C(C)=C/c2cccc(N=[N+]=[N-])c2)cc1OC,27.5%,46%,41.8%,50.9%,60.8%,32.4%,42.9%,23.4%,21.8%,
Cc1c[nH]c(=O)n(Cc2nnc(CCC(=O)c3nc4ccccc4[nH]3)o2)c1=O,25.2%,54.9%,30.2%,44.2%,64.1%,61.1%,63.5%,11.5%,9.42% (active),
CC(=O)N[C@H](C(=O)N[C@@H](CCCNC(=N)N)C(=O)N[C@@H](CCCCN)C(=O)N[C@@H](CCCNC(=N)N)C(=O)N[C@]1(C)CCCCCC/C=C\CCC[C@@](C)(C(=O)N[C@@H](CCCNC(=N)N)C(=O)N[C@@H](CCC(=O)O)C(=O)N[C@@H](CC(C)C)C(=O)N[C@H](C(=O)N[C@@H](CCC(=O)O)C(N)=O)C(C)C)NC(=O)[C@H](CCC(N)=O)NC(=O)[C@H](CC(C)C)NC(=O)[C@H](CC(C)C)NC(=O)[C@H](CCCNC(=N)N)NC(=O)[C@H](CCCNC(=N)N)NC(=O)[C@H](CC(C)C)NC1=O)C(C)C,53.5%,-22.3% (active),-41.3% (active),50.1%,-43% (active),9.21% (active),16.1%,1.28% (active),34.6%,
COc1ccc(-c2cc(-c3ccccc3)nc(SCCCCCCC(=O)NO)n2)cc1,78%,74.2%,79.6%,34.3%,45.9%,45.4%,39.6%,48.7%,14.4%,
Nc1cc(Br)c(-c2nn3c(CCC(=O)c4nc5ccccc5[nH]4)nnc3s2)c(Br)c1,100%,95.5%,97.7%,71.1%,117%,99.8%,95.4%,65.6%,84.9%,
CNC(=O)c1cn2c3c(c(N4CCN(C)CC4)c(F)cc3c1=O)OC[C@@H]2C,95.4%,93.5%,104%,92.3%,90.6%,111%,94.7%,92.8%,101%,
CCc1ccc(C2=NN(c3ccc(S(C)(=O)=O)cc3)C(=O)CC2)cc1,36.9%,60.4%,31.4%,33.3%,71.1%,46%,16.7%,,15.3%,15.6
O=C(CCn1cnc2c(cc(-c3ccccc3)n2-c2ccccc2)c1=O)Nc1ccc(F)cc1,84.5%,80.8%,73.6%,75%,92.8%,55.7%,97.1%,63.8%,85.5%,
Cc1noc(C)c1CSc1ccccc1C(=O)N1CCN(c2cccc(C(F)(F)F)c2)CC1,85.1%,66.7%,80.2%,67.5%,91.3%,84.9%,68.8%,77.5%,67.6%,
